INS-1E GSIS act = GLuc luminescence reporter in INS-1E cells, primary screen for activators of glucose-dependent secretion of insulin; INS-1E GLuc reporter insulin secretion, 2-3 h; activation, % at 16.6 µM; 0.61% of 370,000 active;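 active = lowest replicate activation of at least 40%, so every replicate reaches that level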;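 note: 0% = median of neutral control wells and 100% = median of IBMX positive control wells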
NSD2 HMT inh = blocks human histone methyltransferase NSD2; AID 743445; 0.54% of 310,000 active; inhibition, % at 12.5 µM; O96028; NSD2 peptide methylation, AlphaScreen, 120 min
Target sequence (O96028 whole entry, looked up): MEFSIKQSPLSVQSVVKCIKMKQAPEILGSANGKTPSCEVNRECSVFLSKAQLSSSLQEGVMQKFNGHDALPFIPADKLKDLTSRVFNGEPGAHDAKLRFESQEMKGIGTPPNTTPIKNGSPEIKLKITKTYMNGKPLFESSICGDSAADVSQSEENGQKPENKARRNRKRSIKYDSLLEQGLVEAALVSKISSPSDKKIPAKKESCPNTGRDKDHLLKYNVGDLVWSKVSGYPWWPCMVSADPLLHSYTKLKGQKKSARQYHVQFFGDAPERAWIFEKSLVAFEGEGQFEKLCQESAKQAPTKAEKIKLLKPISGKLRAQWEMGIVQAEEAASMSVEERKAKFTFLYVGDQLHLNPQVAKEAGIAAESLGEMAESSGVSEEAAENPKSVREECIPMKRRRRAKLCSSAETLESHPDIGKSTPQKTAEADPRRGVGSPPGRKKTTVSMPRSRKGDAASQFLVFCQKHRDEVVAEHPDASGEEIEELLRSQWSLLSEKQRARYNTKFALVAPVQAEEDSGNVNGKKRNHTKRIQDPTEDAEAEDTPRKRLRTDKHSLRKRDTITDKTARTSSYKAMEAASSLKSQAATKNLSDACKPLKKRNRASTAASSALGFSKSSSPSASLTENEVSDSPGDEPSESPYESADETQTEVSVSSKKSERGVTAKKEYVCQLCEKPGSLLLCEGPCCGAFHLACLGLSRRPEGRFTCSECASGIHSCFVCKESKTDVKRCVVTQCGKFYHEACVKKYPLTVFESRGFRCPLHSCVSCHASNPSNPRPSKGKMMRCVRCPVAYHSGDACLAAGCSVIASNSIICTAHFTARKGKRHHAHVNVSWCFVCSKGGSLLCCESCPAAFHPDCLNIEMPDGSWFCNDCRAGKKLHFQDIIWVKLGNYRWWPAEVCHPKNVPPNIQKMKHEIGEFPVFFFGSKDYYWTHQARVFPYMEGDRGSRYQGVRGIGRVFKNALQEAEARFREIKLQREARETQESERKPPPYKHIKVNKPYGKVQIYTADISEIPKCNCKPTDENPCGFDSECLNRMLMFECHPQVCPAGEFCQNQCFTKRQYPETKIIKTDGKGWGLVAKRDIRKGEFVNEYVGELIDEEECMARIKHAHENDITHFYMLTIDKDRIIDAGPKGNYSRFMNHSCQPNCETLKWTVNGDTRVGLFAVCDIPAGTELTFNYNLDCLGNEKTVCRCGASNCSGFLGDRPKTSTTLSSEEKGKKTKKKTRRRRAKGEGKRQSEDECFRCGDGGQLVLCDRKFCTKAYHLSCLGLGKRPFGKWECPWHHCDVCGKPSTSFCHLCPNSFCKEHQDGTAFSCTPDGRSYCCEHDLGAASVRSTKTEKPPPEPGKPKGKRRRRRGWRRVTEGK
Dyrk1A ADPGlo = Dyrk1A (rat) kinase inhibition; 0.43% of 310,000 active; AID 504441; inhibition, % at 12.5 µM; ADP-Glo luminescence, NFATc1 peptide;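 note: plate controls were vehicle with enzyme for no effect and no enzyme for full effect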
miR122 inh = blocks miR-122 activity in Huh7 sensor cells; 0.3% of 340,000 active; AID 602342; Huh7 miR-122 Renilla luciferase sensor, 48 h; neutral wells = 0, positive control = 100; activation (reporter increase), % at 12.5 µM;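 active = mean replicate activation score at least 90 and every replicate individually at or above 90; inconclusive = only one of the two criteria met; inactive = neither criterion met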;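 note: higher luciferase means less miR-122 activity so hits act as miR-122 inhibitors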
MITF TRPM1 HTS = increases MITF-driven TRPM1 promoter luciferase signal. activation, % at 12.5 µM. 0.75% of 300,000 active. SK-MEL-5 TRPM1-promoter luciferase, 24 h; % of positive control, neutral wells = 0;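 active = mean activation of at least 80% with every replicate also reaching 80%; inconclusive = mean reaches 80% but some replicate falls short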;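 note: 0% = neutral control wells and 100% = parthenolide positive control wells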
Wnt act = Wnt/beta-catenin pathway activation. 1.2% of 300,000 active. activation, % at 9.35 µM. Wnt/beta-catenin reporter cell assay, activator, plate reader. AID 743398; in the data active = activation above about 30%, passing the limit was not always enough; inconclusive = no clear call, values can overlap the other calls;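 note: 0% = neutral control wells and 100% = positive control wells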
* marks the source's active call; other numbers are inactive results; ? = inconclusive; nt = no result shown; [ ] = remark or other dose. The list is not random: actives were taken first. Their share in the collection is about 2.4%. Cut-off read from the data, not from the text of the source, unless noted: active = inhibition above about 50%; inactive = the rest.

SMILES | INS-1E GSIS act | NSD2 HMT inh | Dyrk1A ADPGlo | miR122 inh | MITF TRPM1 HTS | Wnt act
N#Cc1c2ccc(OCC(=O)NCc3ccco3)cc2n2ccccc12 | -6 | 6 | 41 | 0 | -2 | 0
O=C(C[C@@H]1CC[C@@H]2[C@H](COC[C@@H](O)CN2C(=O)Nc2cc(Cl)cc(Cl)c2)O1)NCC1CCCCC1 | -1 | nt | nt | -9[16.7 µM] | nt | nt
COCC(=O)N1[C@@H]2c3ccc(-c4cccnc4)c(=O)n3C[C@@H]2[C@@H](CO)[C@@H]1C(=O)Nc1ccccc1 | 8 | nt | nt | nt | nt | nt
CCOC(=O)c1oc2nc3c(cc2c1N)COC(C)(C)C3 | nt | -4 | 1 | -2 | 59 | 49*
O=Cc1ccc(-c2cccc(C(=O)O)c2)o1 | 3 | -1 | 6 | -4 | 8 | 4
FC(F)Sc1ccc(NC(=S)NC2CCCCC2)cc1 | -19 | -3 | 6 | 121* | 69 | nt
O=C(NCCOc1ccc(Cl)cc1)c1ccc2c(c1)OCCO2 | -28 | -2 | 0 | -4 | 98* | 20
C[C@@H]1CCCCO[C@@H](CN(C)Cc2ccc3c(c2)OCO3)[C@@H](C)CN([C@@H](C)CO)C(=O)c2cc(NC(=O)Nc3cccc4ccccc34)ccc2O1 | -39 | nt | nt | 7[16.7 µM] | nt | nt
S=C(Nc1ccccc1Cl)N1CCCC1 | -17 | 1 | -3 | -3 | 0 | 1
CO/N=C/C(C#N)=C/c1ccc(OC)c(OC)c1 | 60* | -1 | 2 | nt | 10 | -3
CC(C)NC(=O)N1CCCCN2[C@H](CO)[C@@H](c3ccc(C#Cc4ccccc4)cc3)[C@H]2C1 | -9 | nt | nt | -18[16.7 µM] | nt | nt
Cc1c(-c2nc(N)nc(Nc3ccccc3F)n2)oc2ccccc12 | nt | 0 | 6 | -3 | 122* | nt
CCN(CC)c1ccc(C=NNc2ccc([N+](=O)[O-])cn2)cc1 | 3 | 0 | 3 | 2 | 44 | 48*
COc1cccc(NC(=O)C(=O)NCCC2CCCCN2S(=O)(=O)c2cccs2)c1 (stereo not drawn) | -10 | -1 | 20 | nt | 96* | 39*
Cc1ccn2c(=O)nc(SCC(=O)c3ccc(Cl)cc3)nc2c1 | 32 | -1 | 13 | nt | 14 | 7
Cc1ccc(S(=O)(=O)N2C[C@H](O)COC[C@H]3O[C@H](CC(=O)N[C@@H]4CCN(Cc5ccccc5)C4)CC[C@@H]32)cc1 | 9 | nt | nt | 2[16.7 µM] | nt | nt
CC(C)CC#Cc1ccc2c(c1)O[C@@H](CN(C)Cc1ccccc1)[C@@H](C)CN([C@H](C)CO)S2(=O)=O | 51 | nt | nt | 4[16.7 µM] | nt | nt
C/C(=N\NC(=O)c1nnn(-c2nonc2N)c1C)c1ccc(OCc2ccccc2)cc1 | -1 | 6 | 0 | 5 | ? | 19
CC(=O)Nc1cccc(OCCCOc2ccc([N+](=O)[O-])cc2)c1 | 1 | -1 | 0 | nt | 19 | 1
O=C1c2ccccc2C(=O)c2c1cccc2-n1nnc2ccccc21 | -1 | -1 | 6 | 1 | nt | 1
COCc1[nH]nc2c1C(c1ccc(C)cc1)NC2=O (stereo not drawn) | 50* | nt | nt | nt | nt | -2
O=C(Nc1cccc([N+](=O)[O-])c1)c1ccncc1 | 7 | 5 | -2 | 3 | -19 | nt
C[C@H](CO)N1C[C@H](C)[C@H](CN(C)Cc2ccccc2)OCCCC[C@H](C)Oc2ccc(NC(=O)Nc3ccc(F)cc3)cc2C1=O | -17 | nt | nt | -6[16.7 µM] | nt | nt
CSc1nnc2c3cc(C)ccc3n(Cc3ccccc3)c2n1 | 140* | 0 | -9 | -1 | 1 | nt
C(/C=C/c1ccccc1)=N/N1CCN(c2ccccc2)CC1 | 40 | 3 | 1 | -5 | 94* | -1
SMILES | INS-1E GSIS act | NSD2 HMT inh | Dyrk1A ADPGlo | miR122 inh | MITF TRPM1 HTS | Wnt act
Cc1ccnc(NC2OC(=O)c3ccccc32)c1 (stereo not drawn) | nt | -3 | 3 | 2 | 2 | 1
O=C(CCCCC(=O)Nc1ccc(F)cc1F)Nc1ccc(F)cc1F | nt | -1 | 2 | 1 | nt | 33*
C[C@H]1[C@@H](c2ccccc2)Oc2c(Cl)cccc2S(=O)(=O)N1C | 122* | nt | nt | nt | nt | 1
Cc1ccc(C(=O)Nc2nnc(C)s2)cc1 | 7 | 4 | -1 | -3 | 56 | 20
O/N=C/c1ccc(OCc2ccccc2)c(Br)c1 | -12 | 0 | 32 | -3 | 73 | 42*
COc1cc(/C=C/C(=O)OCC(=O)NCCc2ccccc2)ccc1OC(F)F | 61* | 3 | 0 | nt | -8 | -2
CN1[C@@H]2c3cccc(=O)n3C[C@@H]2[C@@H](CO)[C@@H]1C(=O)NCCc1ccccc1 | 3 | nt | nt | -4[16.7 µM] | nt | nt
COC(=O)[C@@H](Cc1c[nH]c2ccccc12)NC(=O)c1ccc2c(c1)OCO2 | 0 | 0 | 3 | nt | 67 | 38*
CCOC(=O)c1cc2c(=O)c3ccccc3oc2nc1C | 19 | 23 | 1 | -6 | 28 | 11
COc1ccccc1OCC(=O)Nc1ccc2c(c1)OCO2 | 5 | 1 | 3 | nt | 46 | 10
O=C1/C(=C\c2ccccc2)CCc2c1[nH]c1ccccc21 | nt | 10 | -8 | 33 | 52 | 39*
CCCCC(C(=O)NCCC(C)C)N(CCCN1CCOCC1)C(=O)c1snc(C(N)=O)c1N (stereo not drawn) | 54* | 2 | -2 | 2 | -3 | nt
O=C(Nc1ccc2oc(-c3ccccc3)nc2c1)C1CCCO1 (stereo not drawn) | 2 | -2 | 3 | nt | 88* | 24
CCCCSc1ncnc2c1ncn2C1CCCCO1 (stereo not drawn) | nt | -2 | -2 | nt | 90* | 52*
COC(=O)C[C@H]1CC[C@@H](NC(=O)c2ccccc2)[C@H](CO)O1 | 7 | nt | nt | nt | nt | nt
CC(=O)Nc1ccc2nc(CN3CCC(CO)(CCc4ccccc4)CC3)ccc2c1 | -18 | -1 | -4 | 162* | -1 | 2
CCOc1ccccc1C(=O)Nc1cccc(-c2ccc(N3CCOCC3)nn2)c1 | 3 | -1 | 13 | 5 | 111* | ?
C=CCNC(=O)COc1coc(CN2CCN(C(=O)c3ccco3)CC2)cc1=O | 49* | -2 | -3 | nt | -6 | 0
COc1cccc2cc(-c3ccccc3)c(=O)oc12 | 6 | -1 | 5 | nt | 62 | 35*
O=C(NCc1ccccc1)[C@@H]1[C@@H](CO)[C@@H]2Cn3c(ccc(/C=C/c4ccccc4)c3=O)[C@H]1N2CC1CC1 | -14 | nt | nt | nt | nt | nt
COc1cc(/C=N/Nc2ccc(Cl)c(C(=O)O)c2)ccc1OC(=O)c1cccs1 | -14 | 30 | -5 | -7 | -5 | 37*
CC1(C)Cc2c(c(-c3ccco3)nc3sc4c(NCCO)ncnc4c23)CO1 | 88* | -4 | -36 | nt | 12 | -7
O=C(O)c1cc(/C=C/c2ccc(N3CCOCC3)c([N+](=O)[O-])c2)nc2ccccc12 | 24 | 5 | 9 | 9 | -1 | 34*
NC(=S)c1ccc(OCCCc2ccccc2)cc1 | 3 | 0 | nt | -2 | nt | 37*
CCc1ccc(-c2cc(C)no2)cc1S(=O)(=O)NCc1ccc(OC)c(OC)c1 | 15 | 4 | -1 | 14 | 6 | -4
SMILES | INS-1E GSIS act | NSD2 HMT inh | Dyrk1A ADPGlo | miR122 inh | MITF TRPM1 HTS | Wnt act
CN(Cc1ccccc1)S(=O)(=O)c1ccc(OCC(=O)NCc2ccccn2)cc1 | -6 | -4 | -2 | -4 | 10 | -1
CN(C)C(=O)C[C@H]1C=C[C@@H](NC(=O)C2CCOCC2)[C@@H](CO)O1 | 12 | nt | nt | nt | nt | nt
Cc1cccc2nc(CSc3ccc(Cl)cc3)cn12 | 11 | 2 | -3 | -7 | 101* | 13
CC1=CC(=O)C=C(C)C1=NOS(=O)(=O)c1ccccc1 | 186* | 3 | 5 | -9 | -29 | 17
C[C@@H]1CN([C@H](C)CO)C(=O)c2cc(NC(=O)Cn3cnnn3)ccc2O[C@H]1CN(C)C(=O)Nc1ccccc1 | 0 | nt | nt | 2[16.7 µM] | nt | nt
C[C@H](CO)N1C[C@H](C)[C@@H](CN(C)C(=O)Nc2ccc(F)cc2)Oc2ccc(NC(=O)C3CC3)cc2C1=O | 14 | nt | nt | 15[16.7 µM] | nt | nt

Screening results from PubChem.
